Results: PubChem BioAssay (NCI)
This is part of a sample that, as a whole, favours compounds with a hit. Of some 83,000 tested, about 20% had one in any assay.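 Method: cells in 96-well plates; compound added at one concentration; 48 h incubation; percent growth measured; values under 10 scored active.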 The source made the active and inactive calls.

What was measured:
Assay in all cases: NCI-60 one-dose screen, 48 h (100 = growth as untreated, 0 = no growth, -100 = all killed)
Details in all cases: 10 µM unless noted
SR leukemia = test system: SR leukemia
RPMI-8226 leukemia = test system: RPMI-8226 leukemia
OVCAR-8 ovarian = test system: OVCAR-8 ovarian
OVCAR-5 ovarian = test system: OVCAR-5 ovarian
OVCAR-4 ovarian = test system: OVCAR-4 ovarian
SK-OV-3 ovarian = test system: SK-OV-3 ovarian
IGROV1 ovarian = test system: IGROV1 ovarian
OVCAR-3 ovarian = test system: OVCAR-3 ovarian
HS 578T breast = test system: HS 578T breast
NCI/ADR-RES ovarian = test system: NCI/ADR-RES ovarian

Measured: growth

C#Cc1cccc(Nc2ncnc3ccc(-c4cncc(NS(C)(=O)=O)c4)cc23)c1
inactive: RPMI-8226 leukemia 26.3% | OVCAR-8 ovarian 37.1% | OVCAR-5 ovarian 21.9% | OVCAR-4 ovarian 52.1% | NCI/ADR-RES ovarian 78.3%
active: SR leukemia 7.86% | SK-OV-3 ovarian 0.85% | IGROV1 ovarian -12.4% | OVCAR-3 ovarian 7.33% | HS 578T breast 6.13%

COC(=O)[C@H]1CCCN1C[C@@H](O)CN1C(=O)/C(=C\c2cc(OC)c(OC)c(OC)c2)c2ccccc21
inactive: SR leukemia 78% | RPMI-8226 leukemia 91.4% | OVCAR-8 ovarian 92.1% | OVCAR-5 ovarian 123% | OVCAR-4 ovarian 90.6% | SK-OV-3 ovarian 108% | IGROV1 ovarian 102% | OVCAR-3 ovarian 105% | HS 578T breast 99.6% | NCI/ADR-RES ovarian 102%

COc1ccc(OC)c(-c2c(C#N)c(-c3cccs3)nc3c2c(-c2ccccc2)nn3-c2ccccc2)c1
inactive: SR leukemia 106% | RPMI-8226 leukemia 106% | OVCAR-8 ovarian 101% | OVCAR-5 ovarian 103% | OVCAR-4 ovarian 111% | SK-OV-3 ovarian 93.2% | IGROV1 ovarian 99.2% | OVCAR-3 ovarian 114% | HS 578T breast 87.7% | NCI/ADR-RES ovarian 107%

COc1ccc(C(=S)N2CCN(c3ccccc3Cl)CC2)cc1OC
inactive: SR leukemia 39.9% | RPMI-8226 leukemia 117% | OVCAR-8 ovarian 105% | OVCAR-5 ovarian 95.2% | OVCAR-4 ovarian 99.9% | SK-OV-3 ovarian 120% | IGROV1 ovarian 105% | OVCAR-3 ovarian 104% | HS 578T breast 99.4% | NCI/ADR-RES ovarian 108%

N#Cc1c(NC(=O)c2ccccc2)sc2c1CCC(=O)C2
active: SR leukemia 7.72% | RPMI-8226 leukemia -2.69% | OVCAR-4 ovarian -64.9% | OVCAR-3 ovarian -4.44% | NCI/ADR-RES ovarian 5.57%
inactive: OVCAR-8 ovarian 14.5% | OVCAR-5 ovarian 22.1% | SK-OV-3 ovarian 64.7% | IGROV1 ovarian 27.4% | HS 578T breast 23.3%

Oc1c(Cl)cc(Cl)c2ccc(Cn3cc(-c4ccc(C(F)(F)F)cc4)nn3)nc12
inactive: OVCAR-8 ovarian 70.7% | OVCAR-5 ovarian 88.7% | OVCAR-4 ovarian 62.2% | SK-OV-3 ovarian 104% | IGROV1 ovarian 78.9% | HS 578T breast 87.7% | NCI/ADR-RES ovarian 100%
active: SR leukemia -16.8% | RPMI-8226 leukemia 0.831% | OVCAR-3 ovarian -16.1%

CC(=O)c1cc(O)c2ccccc2c1O
inactive: SR leukemia 110% | RPMI-8226 leukemia 46.4% | OVCAR-8 ovarian 86.3% | OVCAR-5 ovarian 109% | OVCAR-4 ovarian 93.4% | SK-OV-3 ovarian 102% | IGROV1 ovarian 52.8% | OVCAR-3 ovarian 91.7% | HS 578T breast 123% | NCI/ADR-RES ovarian 87%

CCCCN1C(=O)/C(=c2\sc3n(c2=O)C2C(NN=3)N(CC)C(=O)N2CC)c2ccccc21 (stereo not given)
inactive: SR leukemia 11% | OVCAR-5 ovarian 25.8% | OVCAR-4 ovarian 37.5% | SK-OV-3 ovarian 24.5%
active: RPMI-8226 leukemia 4.61% | OVCAR-8 ovarian -12.5% | IGROV1 ovarian 2.64% | OVCAR-3 ovarian -31.5% | HS 578T breast 6.5% | NCI/ADR-RES ovarian -9.17%

c1cnc2[nH]cc(-c3csc(-c4cn(CCCN5CCOCC5)c5ccccc45)n3)c2c1
inactive: RPMI-8226 leukemia 24.4% | OVCAR-8 ovarian 62.4% | OVCAR-5 ovarian 62.1% | OVCAR-4 ovarian 45.1% | SK-OV-3 ovarian 73.4% | IGROV1 ovarian 35.3% | OVCAR-3 ovarian 64.4% | HS 578T breast 28.5% | NCI/ADR-RES ovarian 60.1%
active: SR leukemia 2.93%

C#CCOc1cccc(Nc2ncnc3ccc(NC(=O)CCl)cc23)c1
inactive: SK-OV-3 ovarian 20.1% | HS 578T breast 24.5%
active: SR leukemia -42.1% | RPMI-8226 leukemia -50.9% | OVCAR-8 ovarian -4.18% | OVCAR-5 ovarian -70.1% | OVCAR-4 ovarian -33.9% | IGROV1 ovarian -57.2% | OVCAR-3 ovarian -74.8% | NCI/ADR-RES ovarian -1.49%

Fc1ccc(-c2nn(-c3ccccc3)cc2-c2nc3ccccc3o2)cc1
inactive: SR leukemia 43.6% | RPMI-8226 leukemia 48.2% | OVCAR-8 ovarian 58.8% | OVCAR-5 ovarian 122% | OVCAR-4 ovarian 78.1% | SK-OV-3 ovarian 120% | IGROV1 ovarian 82.1% | OVCAR-3 ovarian 45.1% | HS 578T breast 82% | NCI/ADR-RES ovarian 46.9%

C=CCn1c(SCC(=O)NCc2cc(C)c(O)c(C)c2)nc2ccc(Cl)cc2c1=O
active: SR leukemia -34.1% | RPMI-8226 leukemia -100%
inactive: OVCAR-8 ovarian 106% | OVCAR-5 ovarian 88.4% | OVCAR-4 ovarian 86.2% | SK-OV-3 ovarian 109% | IGROV1 ovarian 65% | OVCAR-3 ovarian 101% | HS 578T breast 98.7% | NCI/ADR-RES ovarian 97.1%

CN1CCN(Cc2ccc(NC(=O)c3cncc(C#Cc4cnc(N)c5ccccc45)c3)cc2C(F)(F)F)CC1
active: SR leukemia 1.53% | RPMI-8226 leukemia -42.8% | OVCAR-8 ovarian -82.5% | OVCAR-5 ovarian -83.7% | OVCAR-4 ovarian -32.7% | SK-OV-3 ovarian -78.5% | IGROV1 ovarian -69.8% | OVCAR-3 ovarian -87.6% | HS 578T breast -41.5% | NCI/ADR-RES ovarian -65.7%

Cc1ccc(C2=Nc3c(N)ncnc3NC(c3ccc4c(c3)OCO4)C2)cc1 (stereo not given)
inactive: SR leukemia 15.8% | RPMI-8226 leukemia 40.1% | OVCAR-8 ovarian 81% | OVCAR-5 ovarian 74.6% | OVCAR-4 ovarian 87.6% | SK-OV-3 ovarian 78.3% | IGROV1 ovarian 32% | OVCAR-3 ovarian 37.8% | HS 578T breast 78% | NCI/ADR-RES ovarian 17.8%

CCCc1cc(NC)nc(S(=O)(=O)CC)n1
inactive: SR leukemia 102% | RPMI-8226 leukemia 101% | OVCAR-8 ovarian 110% | OVCAR-5 ovarian 101% | OVCAR-4 ovarian 115% | SK-OV-3 ovarian 116% | IGROV1 ovarian 105% | OVCAR-3 ovarian 119% | HS 578T breast 108% | NCI/ADR-RES ovarian 104%

CCOP(=O)(OCC)c1nc(-c2ccccc2)oc1NCc1cccnc1
inactive: SR leukemia 102% | RPMI-8226 leukemia 101% | OVCAR-8 ovarian 106% | OVCAR-5 ovarian 101% | OVCAR-4 ovarian 112% | SK-OV-3 ovarian 106% | IGROV1 ovarian 100% | OVCAR-3 ovarian 110% | HS 578T breast 109% | NCI/ADR-RES ovarian 105%

O=C1c2c(c3c4ccc(Br)cc4oc3c3[nH]c4ccccc4c23)C(=O)N1O
inactive: OVCAR-8 ovarian 47.6% | OVCAR-5 ovarian 95.9% | OVCAR-4 ovarian 66% | SK-OV-3 ovarian 79.1% | IGROV1 ovarian 25.3% | OVCAR-3 ovarian 21.3% | HS 578T breast 18% | NCI/ADR-RES ovarian 56.2%
active: SR leukemia 8.52% | RPMI-8226 leukemia 3.91%

O=C1C(Cl)=C(Oc2ccccc2)C(=O)c2ccccc21
inactive: SR leukemia 48.8% | RPMI-8226 leukemia 35.2% | OVCAR-8 ovarian 85% | OVCAR-5 ovarian 118% | OVCAR-4 ovarian 106% | SK-OV-3 ovarian 103% | IGROV1 ovarian 80.7% | OVCAR-3 ovarian 16% | HS 578T breast 31.6% | NCI/ADR-RES ovarian 88.6%

CCOC(=O)c1cnc2ccccc2c1Cl
inactive: SR leukemia 109% | RPMI-8226 leukemia 114% | OVCAR-8 ovarian 99.6% | OVCAR-5 ovarian 98.3% | OVCAR-4 ovarian 84.7% | SK-OV-3 ovarian 101% | IGROV1 ovarian 122% | OVCAR-3 ovarian 106% | HS 578T breast 92.9% | NCI/ADR-RES ovarian 105%

COC(=O)CNC(=O)[C@H](Cc1ccccc1)NCc1ccncc1
inactive: SR leukemia 97% | RPMI-8226 leukemia 91% | OVCAR-8 ovarian 98.3% | OVCAR-5 ovarian 105% | OVCAR-4 ovarian 107% | SK-OV-3 ovarian 80.7% | IGROV1 ovarian 104% | OVCAR-3 ovarian 113% | HS 578T breast 106% | NCI/ADR-RES ovarian 103%

CCN(CC)CCSc1nc(-c2ccccc2)c(C#N)c(=O)[nH]1
inactive: SR leukemia 92.3% | RPMI-8226 leukemia 119% | OVCAR-8 ovarian 111% | OVCAR-5 ovarian 108% | OVCAR-4 ovarian 154% | SK-OV-3 ovarian 90.8% | IGROV1 ovarian 117% | OVCAR-3 ovarian 116% | HS 578T breast 63.5% | NCI/ADR-RES ovarian 58%

O=C(/C=C/c1cn(-c2ccccc2)nc1-c1ccc([N+](=O)[O-])cc1)c1ccc(Cl)cc1
inactive: RPMI-8226 leukemia 38.3% | OVCAR-8 ovarian 38.1% | OVCAR-5 ovarian 34.2% | SK-OV-3 ovarian 66.5% | IGROV1 ovarian 48% | OVCAR-3 ovarian 10.6% | NCI/ADR-RES ovarian 41.1%
active: SR leukemia -22.6% | OVCAR-4 ovarian -21.8% | HS 578T breast -12%

COc1ccc(-c2ccc3cnc4sc(-c5ccc(OC)cc5)nc4c3n2)cc1
inactive: SR leukemia 83.7% | RPMI-8226 leukemia 87.5% | OVCAR-8 ovarian 96.3% | OVCAR-5 ovarian 97.4% | OVCAR-4 ovarian 96.9% | SK-OV-3 ovarian 92.6% | IGROV1 ovarian 94% | OVCAR-3 ovarian 101% | HS 578T breast 94.4% | NCI/ADR-RES ovarian 92.9%

CCN1C(=O)N(CC)C2C1NN=c1s/c(=C\c3ccc(Cl)cc3Cl)c(=O)n12 (stereo not given)
inactive: SR leukemia 12.3% | RPMI-8226 leukemia 16.5% | OVCAR-8 ovarian 10.8% | OVCAR-5 ovarian 28.2% | OVCAR-4 ovarian 46.1% | SK-OV-3 ovarian 29.2% | IGROV1 ovarian 13.4% | HS 578T breast 15.8%
active: OVCAR-3 ovarian -43.3% | NCI/ADR-RES ovarian 5.65%

O=C(Cn1c(=O)sc2nc3ccccc3nc21)Nc1ncc(Cc2cccc(Cl)c2Cl)s1
inactive: SR leukemia 101% | RPMI-8226 leukemia 97.5% | OVCAR-8 ovarian 97% | OVCAR-5 ovarian 101% | OVCAR-4 ovarian 102% | SK-OV-3 ovarian 95.1% | IGROV1 ovarian 81.3% | OVCAR-3 ovarian 111% | HS 578T breast 90.2% | NCI/ADR-RES ovarian 89.6%

Nc1nc(=S)c2ncn(C3OC(COP(=O)(O)O)C(O)C3O)c2[nH]1 (stereo not given)
inactive: SR leukemia 11.7% | RPMI-8226 leukemia 10.9% | OVCAR-8 ovarian 13.8% | OVCAR-5 ovarian 36.8% | OVCAR-4 ovarian 32.2% | IGROV1 ovarian 44.2% | HS 578T breast 67.5% | NCI/ADR-RES ovarian 20.9%
active: SK-OV-3 ovarian 5.27% | OVCAR-3 ovarian 7.25%

N=C(N)c1ccc(-c2ccc(-c3ccc(F)cc3)o2)o1
inactive: OVCAR-5 ovarian 58.4% | OVCAR-4 ovarian 62% | SK-OV-3 ovarian 28.1% | IGROV1 ovarian 44.9% | HS 578T breast 30.5% | NCI/ADR-RES ovarian 22.6%
active: SR leukemia -8.15% | RPMI-8226 leukemia -2.26% | OVCAR-8 ovarian 5% | OVCAR-3 ovarian 7.31%
